# Reference: PubChem BioAssay AID504339 (National Center for Advancing Translational Sciences (NCATS), 2011)
# The whole screen tested about 390,000 compounds, of which about 17,000 (4.4%) were called active. Inconclusive results (about 8%) are left out. Many of the other results were omitted from the sample, so actives are more common in it than they were. Values without a mark were called inactive. Calls come from the whole dose curve; as a rule, active = well fitted inhibition curve with a large enough effect; inconclusive = small, poorly fitted or top-dose-only effect; inactive = no such curve, though single readings can be large or run the other way.
# Molecular target: Lysine-specific demethylase 4A (Homo sapiens) (UniProt O75164)
# Sequence (O75164 whole entry, looked up, the tested form may be a part): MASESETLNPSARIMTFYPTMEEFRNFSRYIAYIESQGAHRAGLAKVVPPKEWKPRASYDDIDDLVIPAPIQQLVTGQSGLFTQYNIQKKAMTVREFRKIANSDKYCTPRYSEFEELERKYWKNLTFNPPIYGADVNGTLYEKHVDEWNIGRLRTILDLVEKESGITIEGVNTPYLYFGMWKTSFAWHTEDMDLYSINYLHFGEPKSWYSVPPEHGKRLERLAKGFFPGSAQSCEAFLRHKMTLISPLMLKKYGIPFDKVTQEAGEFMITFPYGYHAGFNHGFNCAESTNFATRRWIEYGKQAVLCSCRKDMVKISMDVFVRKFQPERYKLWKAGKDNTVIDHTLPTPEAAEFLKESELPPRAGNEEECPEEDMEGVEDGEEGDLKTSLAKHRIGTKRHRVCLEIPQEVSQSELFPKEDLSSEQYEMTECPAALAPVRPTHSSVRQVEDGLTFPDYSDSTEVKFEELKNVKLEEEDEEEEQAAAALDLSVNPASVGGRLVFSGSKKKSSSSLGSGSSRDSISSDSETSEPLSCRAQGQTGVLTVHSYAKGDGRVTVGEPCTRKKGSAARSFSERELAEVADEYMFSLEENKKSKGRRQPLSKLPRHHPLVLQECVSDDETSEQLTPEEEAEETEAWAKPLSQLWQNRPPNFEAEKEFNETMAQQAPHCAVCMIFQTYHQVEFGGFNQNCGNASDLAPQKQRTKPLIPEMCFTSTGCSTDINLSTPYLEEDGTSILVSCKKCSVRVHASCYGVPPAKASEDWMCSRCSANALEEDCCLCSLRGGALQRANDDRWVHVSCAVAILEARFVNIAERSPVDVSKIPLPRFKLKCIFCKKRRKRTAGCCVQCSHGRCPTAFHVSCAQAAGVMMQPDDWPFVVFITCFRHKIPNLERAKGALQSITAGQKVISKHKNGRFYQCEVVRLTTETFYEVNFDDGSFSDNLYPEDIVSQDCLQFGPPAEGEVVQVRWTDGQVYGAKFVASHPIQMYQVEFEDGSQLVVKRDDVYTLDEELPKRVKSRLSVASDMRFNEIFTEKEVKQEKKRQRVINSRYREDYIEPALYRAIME
# Assay: qHTS Assay for Inhibitors of JMJD2A-Tudor Domain; note: nearly all actives have a fitted effect of over 50% in size
# Settings: AlphaScreen JMJD2A-Tudor / H3K4me3 peptide binding; series mostly up to 114 µM; activity change, negative = inhibition: at the top concentration
# Text: JMJD2A is a jumonji-domain-containing lysine demethylase that uses Fe(II) together with 2-OG to effect oxidative demethylation of histones. Methylation is one of many […] modification that affect epigenetic transcription. […] It is proposed that the functions of JmjD2A binding to the histones, is to maintain marks after they are installed and to spread the modifications by […], establishing a self-propagating cycle for rapid methylation over a large area of chromatin. […] Thus, small molecule targeting of the JMJD2A-tudor domain interaction with its target methylhistone mark is expected to enable sophisticated experiments probing the fine regulatory pathways leading to selective demethylation of a given methyllysine locus based on the methylation state of adjacent histone marks. A quantitative high throughput AlphaScreen has been developed to identify small molecule inhibitors based on a protocol published by NCGC and SGC [4].
# Although AlphaScreen has significant advantages with its utility in a variety of epigenetic target assays, the primary screening data provided in this deposition should be used with caution due to the prevalence of screening artifacts. The top compound concentration tested was high (>100uM) in this assay, which increases number of actives and potential artifacts. An AlphaScreen counterscreen is highly recommended to be run against any putative actives to eliminate non-specific artifacts. Alternatively, one can use other AlphaScreen assays in PubChem to filter out promiscuous hits.
# [1] Lee, J. et al. Distinct binding modes specify the recognition of methylated histone H3K4 and H4K20 by JMJD2A-tudor. Nat Struct Mol Biol. 15(1); 109-11. 2008. PMID: 18084306
# [2] Yasgar, et al. Compound Management for Quantitative High-Throughput Screening. JALA. 2008 Apr;13(2):79-89. PMID: 18496600
# [3] Inglese, et al. Quantitative high-throughput screening: a titration-based approach that efficiently identifies biological activities in large chemical libraries. Proc Natl Acad Sci. 1;103(31):11473-8. 2006. PMID: 16864780
# [4] Quinn et al. A homogeneous method for investigation of methyl-dependent protein-protein interactions in epigenetics. Nucleic Acids Res., 38(2):e11. 2010. PMID: […]
# [5] Baell,Holloway. New substructure filters for removal of pan assay interference compounds (PAINS) from screening libraries and for their exclusion in bioassays. J Med Chem. 53(7):2719-40. 2010. PMID: 20131845
# NIH Molecular Libraries Probe Production Network [MLPCN]
# NIH Chemical Genomics Center [NCGC]
# Structural Genomics Consortium (SGC)
# To each well of a 1,536w plate, 2ul of JMJD2A-Tudor (final 100nM) and 1ul biotinylated histone peptide methylated at Lys4 [b-H3(1-18)K4me3] (final 50nM) were added in 1x PBS buffer, pH 7.4, containing 0.01% Tween-20, using a nanoliter dispenser. Formation of a protein-peptide complex proceeded at room temperature for 30 min. A Kalypsys pin-tool transferred 23nl of library compound solution in DMSO to each well. Following a 30 min incubation of the protein-peptide complex with compounds at room temperature, a mixture of 40 µg/mL each streptavidin-coated donor and nickel chelate acceptor AlphaScreen beads (final 10 µg/mL) was added in a 1ul dispense for a final volume of 4ul, followed by a brief centrifugation (1000 rpm, 1 min). Plates were incubated protected from the light for 20 min at room temperature. Microplates were then read on an EnVision multilabel plate reader using the 1,536 plate HTS AlphaScreen aperture (excitation time 80 ms, measurement time 240 ms).
# % is set by controls: 0 for no effect and ±100 for the full control effect; potency is the fitted concentration of half-maximal effect.
SMILES,"activity change, negative = inhibition",Potency
Cc1ccccc1CN1CCC(CNC(=O)c2c(C)oc3ncnc(N4CCCCC4)c23)CC1,-10%,–
CCCC(=O)N1CCN(c2nc3c(OC)ccc(C)c3s2)CC1,-6.17%,–
Cc1cccc(N2CCN(C(=O)c3cc4c(=O)oc5ccccc5c4s3)CC2C)c1 (stereo not drawn),-25.3%,–
Cc1cccc(NC(=O)CN(c2ccc(C(C)C)cc2)S(=O)(=O)c2c(C)nn(C)c2C)c1C,-11.3%,–
COc1cccc(C(=O)N(Cc2cccc(Cl)c2)Cc2ccco2)c1,-9.03%,–
CCNC(=O)c1cc2n(n1)CCCN(Cc1ccc(C)cc1)C2=O,6.29%,–
Cc1ccc(S(=O)(=O)N2CCCc3cc(NS(=O)(=O)c4cc(C)ccc4C)ccc32)cc1,-24.2%,–
COc1ccc([C@H]2CC(=O)C=C(c3ccc(CO)cc3)C2)cc1,–,28.2 µM (active)
COC(=O)C(C)C1Sc2ccccc2NC1=O (stereo not drawn),0.685%,–
Cc1ccc(S(=O)(=O)N2CCC(C(=O)N3CCCCCCC3)CC2)cc1,-7.56%,–
CCCCN(C)CCC(=O)Nc1ccc(Cl)cc1,11% [at 57.1 µM],–
Cc1ccc(OCCn2c(CNc3ccccc3C)nc3ccccc32)cc1,-10.9%,–
CCN(CC)S(=O)(=O)c1cccc(-c2n[nH]c(=S)n2/N=C/c2ccc(C(=O)OC)cc2)c1,–,10 µM (active)
Cc1cccc(NC(=O)C2CCN(S(=O)(=O)c3c(C)noc3/C=C/c3ccco3)CC2)c1,-27.3%,–
CC1CCN(C(=O)c2ccc3c(c2)NC(=O)CN3)CC1,-2.74%,–
O=C(c1cccnc1)N(c1cc2sc(=O)oc2c2ccccc12)S(=O)(=O)c1ccccc1,–,25.1 µM (active)
COc1ccc(CCNC(=O)COC(=O)C2CC2C)cc1 (stereo not drawn),7.09%,–
CCN(CC)c1ccc(C2C(C(N)=O)=C(C)Nc3nc(SCc4ccccc4)nn32)cc1 (stereo not drawn),-2.39%,–
Cc1ccccc1NC(=O)CN1C(=O)C(C)(C)c2ccccc21,-7.74%,–
CCN(CC)C(=O)CSc1nc2cc3c(cc2c(=O)n1CCCC(=O)NCc1ccc2c(c1)OCO2)OCO3,-12.7%,–
COc1ccc(C2=NC(c3ccncc3)=Nc3ccc(Br)cc3N2)cc1,–,44.7 µM (active)
CCCCSc1ncnc2c1sc1nc(N3CCOCC3)c3c(c12)CCCC3,-5.84%,–
COc1ccc(CCNc2nc(-c3ccc(Cl)cc3)cc(C(F)(F)F)n2)cc1OC,8.53%,–
CC(=O)Nc1ccc(S(=O)(=O)N2CCN(c3ccccc3)CC2)cc1,-21.8%,–

SMILES,"activity change, negative = inhibition",Potency
O=C(COC(=O)c1ccccc1)c1ccc2c(c1)OCCO2,2.03%,–
CCCC12CN3CC(C)(CN(C1)C3c1ccccc1Cl)C2=O (stereo not drawn),2.75%,–
C=CCC(Nc1ccccc1)c1cccc(OC)c1OC (stereo not drawn),28.4%,–
COc1ccccc1CNC(=O)C(Cc1ccccc1)NS(=O)(=O)c1ccc2c(c1)oc(=O)n2C (stereo not drawn),-15.5%,–
Cc1ccc(Cl)cc1NC(=O)CCC(=O)N1CC(C)Sc2ccccc21 (stereo not drawn),0%,–
Cc1ccc(OCc2nnc(SC3CCc4ccccc4C3=O)n2C)cc1 (stereo not drawn),–,28.2 µM (active)
CC(C)c1ccc(C2CC(=O)N3CN(C4CCCCC4)CSC3=C2C#N)cc1 (stereo not drawn),–,25.1 µM (active)
CCOc1cccc(-c2nnc(SCC(=O)NC3CC3)n2C)c1,-3.03%,–
CC(CCCc1ccccc1)NC(=O)c1nn(-c2ccc(Cl)cc2)nc1CO (stereo not drawn),-3.77%,–
O=C(N/N=C/c1ccccn1)c1cccc(NC(=O)c2ccc(Cl)cc2)c1,5.02%,–
COc1ccc(/C=C(\C#N)C(=O)NCCCn2ccnc2)cc1,-9.72%,–
CC1CCCCC1NC(=O)CSc1nnc(-c2ccncc2)n1CCCN(C)C (stereo not drawn),–,3.55 µM (active)
Cc1ccc(-n2c(=O)c3cccnc3n2CC(=O)Nc2ccccc2C(F)(F)F)cc1C,23.7%,–
Cc1cc(C)c(NC(=O)Cn2c(SCC(=O)NCc3ccccc3)nc3ccccc32)c(C)c1,-28.8%,–
O=C(Cn1c(=O)n(-c2ccc(F)cc2)c(=O)c2sccc21)Nc1cccc(C(F)(F)F)c1,-13.7%,–
Cc1ccc2nc(COc3ccc(NC(=O)COc4ccccc4F)cc3)cc(=O)n2c1,-2.6%,–
CC1CC(C)CN(C/C=C/c2ccccc2[N+](=O)[O-])C1 (stereo not drawn),-24.5%,–
COc1ccc(C)cc1NC(=O)C(=O)NCCc1sc(-c2cccc(C)c2)nc1C,-6.13%,–
Cc1ccc2c(c1)C1CN(C)CCC1N2S(=O)(=O)c1ccc(Oc2ccc([N+](=O)[O-])cc2)cc1 (stereo not drawn),–,22.4 µM (active)
CC/C=C/C(=O)N1CC2(CC(c3cccc(NC(=O)CC)c3)=NO2)C[C@H]1C(N)=O (stereo partly drawn),-15.5%,–
CN(CC(=O)NCCc1ccc(F)cc1)CC(=O)Nc1ccc(F)c(F)c1F,-4.83%,–
CCc1nnc(NC(=O)C2CC(=O)N(c3ccc4c(c3)OCCO4)C2)s1 (stereo not drawn),–,25.1 µM (active)
Cc1n[nH]c(=S)n1/N=C/c1ccc(Br)o1,–,7.94 µM (active)
CCOc1ccccc1NC(=O)C1=C(C)Nc2ncnn2C1c1ccc(NC(C)=O)cc1 (stereo not drawn),-9.27%,–
